Common to all, as to assay: NCI-60 one-dose screen, 48 h (100 = growth as untreated, 0 = no growth, -100 = all killed)
In one test the test system is HCT-15 colon. To be noted: 10 µM unless noted.
The subject of a further test is HT29 colon. To be noted: 10 µM unless noted.
Another test has as its system SNB-75 CNS. Particulars: 10 µM unless noted.
A further test concerns SNB-19 CNS. To be noted: 10 µM unless noted.
The subject of the next test is SK-MEL-5 melanoma. Particulars: 10 µM unless noted.
The next test relates to UACC-62 melanoma. Particulars: 10 µM unless noted.
Another test deals with LOX IMVI melanoma. To be noted: 10 µM unless noted.
For another test, the system named is SK-MEL-28 melanoma. Particulars: 10 µM unless noted.
For the next test, the system named is SK-MEL-2 melanoma. To be noted: 10 µM unless noted.
The next test concerns EKVX NSCLC. To be noted: 10 µM.
For the next test, the system named is SN12C renal. To be noted: 10 µM unless noted.
In a further test the test system is TK-10 renal. Particulars: 10 µM unless noted.
A further test deals with ACHN renal. To be noted: 10 µM unless noted.
A further test deals with CAKI-1 renal. Particulars: 10 µM unless noted.
The next test concerns A498 renal. To be noted: 10 µM unless noted.
Another test deals with CCRF-CEM leukemia. To be noted: 10 µM.
Another test deals with MOLT-4 leukemia. Particulars: 10 µM unless noted.
For the next test, the system named is PC-3 prostate. To be noted: 10 µM unless noted.
The test system of another test is UO-31 renal. Particulars: 10 µM unless noted.

Our source for the growth values is PubChem BioAssay (NCI).

The panel holds about 83,000 compounds, 20% with a hit somewhere; the sample as a whole holds those more often.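 The test compound was applied at a single concentration to cells in 96-well plates for 48 hours, and percent growth was recorded.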 Unmarked numbers belong to inactive results. Active and inactive are the calls of the source. The calls were made as follows: active = growth percent below 10; inactive = the rest.

As for `CC(=O)Nc1nc(C)c(C(=O)NNS(=O)(=O)c2ccccc2)s1`, the growth in the test with HCT-15 colon is 114%; in the test on HT29 colon, 118%; with SNB-75 CNS, 88.2%; with SNB-19 CNS it was 105%; in the test on SK-MEL-5 melanoma, 105%; in the test on UACC-62 melanoma, 109%. The growth was 99.1% in the test on LOX IMVI melanoma; 125% in the test on SK-MEL-28 melanoma; 2.86% (active) in the test on SK-MEL-2 melanoma; 113% in the test on EKVX NSCLC; 105% in the test with SN12C renal; 161% in the test with TK-10 renal. Also, the growth is 115% in the test on ACHN renal; 121% in the test on CAKI-1 renal; 121% in the test with A498 renal; 114% in the test on CCRF-CEM leukemia; 117% in the test on MOLT-4 leukemia.
Turning to `CC(=O)Nc1ccc(C(=O)/C=C/c2ccc(N(C)C)cc2)cc1`, the growth is 94.1% with HCT-15 colon; 91.3% in the test on HT29 colon; 99.7% in the test on SNB-75 CNS; 109% in the test on SNB-19 CNS; 94.6% in the test on PC-3 prostate; 98.7% with SK-MEL-5 melanoma. In addition, the growth was 102% in the test on UACC-62 melanoma; 96.1% in the test with LOX IMVI melanoma; 108% in the test on SK-MEL-28 melanoma; 95.7% in the test on SK-MEL-2 melanoma; 98.2% with SN12C renal; 74.5% in the test with UO-31 renal. The growth in the test with TK-10 renal was 95.4%; in the test on ACHN renal, 103%; in the test on CAKI-1 renal, 97%; in the test on A498 renal it was 104%; in the test with CCRF-CEM leukemia, 101%; in the test on MOLT-4 leukemia it was 99.2%.
Regarding `CCOC(=O)CSSCC(=O)OCC`, the growth in the test with HCT-15 colon is 102%; with HT29 colon, 112%; in the test with SNB-75 CNS, 94.4%; with SNB-19 CNS, 108%; in the test with PC-3 prostate it was 100%; with SK-MEL-5 melanoma, 99.8%. Also, the growth in the test with UACC-62 melanoma is 98.4%; in the test with LOX IMVI melanoma, 111%; with SK-MEL-28 melanoma, 107%; in the test on SK-MEL-2 melanoma, 111%; with EKVX NSCLC, 105%; in the test on UO-31 renal, 100%. Further, the growth in the test on TK-10 renal was 103%; in the test with ACHN renal, 103%; in the test on CAKI-1 renal, 97.5%; with A498 renal, 118%; with CCRF-CEM leukemia it was 95.9%; with MOLT-4 leukemia it was 90.3%.
Regarding `O=Nc1c(-c2c(O)[nH]c3cc(Br)ccc23)[nH]c2ccccc12`, the growth is 1.93% (active) with HCT-15 colon; 0.864% (active) in the test on HT29 colon; -13.3% (active) in the test on SNB-75 CNS; 15.1% in the test with SNB-19 CNS; -2.93% (active) with PC-3 prostate; 38.9% in the test with UACC-62 melanoma. The growth in the test with LOX IMVI melanoma was 8.85% (active); with SK-MEL-28 melanoma, -100% (active); in the test on SK-MEL-2 melanoma, -66.5% (active); with EKVX NSCLC, 29.8%; in the test on SN12C renal it was 16.7%; with UO-31 renal it was -28.9% (active). Moreover, the growth in the test with TK-10 renal was -10.5% (active); in the test on ACHN renal, 0.906% (active); in the test with CAKI-1 renal it was 2.36% (active); with A498 renal, -82% (active); in the test on CCRF-CEM leukemia, -6.73% (active); with MOLT-4 leukemia, -68.9% (active).
As for `CN1CCN(Cc2ccc(NC(=O)c3cncc(C#Cc4c(N)ncc5ccc(F)cc45)c3)cc2C(F)(F)F)CC1`, the growth is 25.9% in the test with HCT-15 colon; -60.1% (active) with HT29 colon; 15.5% in the test on SNB-75 CNS; 74.3% in the test on SNB-19 CNS; 43.7% in the test on PC-3 prostate; 22.8% in the test on UACC-62 melanoma. Also, the growth in the test on LOX IMVI melanoma was -8.63% (active); with SK-MEL-28 melanoma it was -84.9% (active); with SK-MEL-2 melanoma, -33% (active); with EKVX NSCLC it was 50.7%; with SN12C renal it was 36.4%; with UO-31 renal it was -78.9% (active). Besides, the growth with TK-10 renal is 11.5%; in the test on ACHN renal it was -93.6% (active); in the test with CAKI-1 renal, 25.2%; in the test with A498 renal, 15%; with CCRF-CEM leukemia it was 0.436% (active); in the test on MOLT-4 leukemia, 9.77% (active).
As to `CC1(C)C(O)NC(Cl)=C(C#N)C1(C#N)C#N` (stereo not given), the growth with HCT-15 colon is 153%; in the test with HT29 colon, 101%; in the test with SNB-75 CNS, 98.4%; in the test with SNB-19 CNS it was 105%; in the test with PC-3 prostate it was 114%; in the test on UACC-62 melanoma it was 131%. In addition, the growth in the test on LOX IMVI melanoma was 109%; in the test with SK-MEL-28 melanoma it was 108%; in the test on SK-MEL-2 melanoma, 97.6%; in the test with EKVX NSCLC it was 102%; with SN12C renal it was 127%; in the test on UO-31 renal, 81.3%. In addition, the growth in the test on TK-10 renal was 143%; with ACHN renal, 127%; in the test with CAKI-1 renal, 177%; in the test on A498 renal it was 103%; with CCRF-CEM leukemia, 78.8%; in the test with MOLT-4 leukemia, 103%.
For the molecule `O=C(Nc1ccc(-n2cc(-c3ccncc3)c(-c3ccc(Cl)c(O)c3)n2)cc1)c1ccc(Cl)c(C(F)(F)F)c1`, the growth was -28% (active) in the test with HCT-15 colon; -86.3% (active) in the test with HT29 colon; -48.6% (active) in the test on SNB-75 CNS; 32.5% in the test on SNB-19 CNS; -19.9% (active) in the test with PC-3 prostate; -97.5% (active) in the test on SK-MEL-5 melanoma. For the same molecule, the growth was -3.14% (active) with UACC-62 melanoma; -5.19% (active) in the test on LOX IMVI melanoma; -38.3% (active) in the test on SK-MEL-28 melanoma; 35.2% with EKVX NSCLC; 66.6% in the test with SN12C renal; -37.3% (active) in the test on UO-31 renal. In addition, the growth is -19.8% (active) with TK-10 renal; -24.3% (active) in the test on ACHN renal; -33.5% (active) in the test on CAKI-1 renal; 71.8% with A498 renal; -1.8% (active) in the test on MOLT-4 leukemia.
Regarding `CCCCn1c(Cc2ccc(OC)cc2)nc2cc(OC)c(OC)cc2c1=O`, the growth in the test on HCT-15 colon was 93.4%; with HT29 colon, 101%; in the test with SNB-75 CNS, 87.5%; with SNB-19 CNS it was 84.7%; in the test with PC-3 prostate, 91.8%; in the test with UACC-62 melanoma, 59.6%. Moreover, the growth is 90.2% with LOX IMVI melanoma; 90.6% in the test with SK-MEL-28 melanoma; 44.8% in the test with EKVX NSCLC; 88.6% with SN12C renal; 74.7% in the test on UO-31 renal; 67.2% in the test with TK-10 renal. Also, the growth was 80.9% with ACHN renal, 62% in the test on A498 renal, 53.1% with CCRF-CEM leukemia and 49.1% in the test with MOLT-4 leukemia.
